NS1 inh = qHTS Assay for Inhibitors of Influenza NS1 Protein Function | AID 2326, 2010 | Potency, µM (series often up to 46.1 µM) | hit rate 0.4% among 270,000; calls by dose curve; also: actives are rising curves; nearly all actives have a fitted effect of over 50% in size
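Growth recovery, yeast-based: influenza A NS1 expressed in S. cerevisiae causes slow growth, and suppressors are detected by OD600. The parent strain without NS1 is used as positive control.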
RE007 growth inh = qHTS Assay for Inhibitors of the HIV-1 protein Vpr; S. pombe RE007 Vpr strain, BacTiter-Glo ATP luminescence, 24 h; Potency, µM (highest dose often 92.2 µM), usual class: inhibitors; hit rate 0.21% among 360,000; active = well fitted falling curve with a large enough effect; inconclusive = small, poorly fitted or top-dose-only effect; inactive = no such curve, though single readings can be large or run the other way; also: nearly all actives have a fitted effect of over 50% in size
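Fission yeast RE007 carrying one integrated HIV-1 vpr copy, seeded at OD 0.01 in PMG+AL medium with 23 nL pinned compound. Grown 24 h at 30 degrees; viability read by BacTiter-Glo luminescence after 5 min.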
Tb PYK inh = qHTS of Trypanosoma Brucei Inhibitors; TbPYK enzyme, Kinase-Glo Plus ATP luminescence, 45 min; Potency, µM (titrated, usually from 76.8 µM), hits mostly inhibitors; hit rate 0.12% among 410,000; AID 624173, 2012; also: nearly all actives have a fitted effect of over 50% in size
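Readout: single end-point luminescence (Kinase-Glo Plus, 10 min). Reaction conditions were TbPYK/substrate plus 130 uM ADP, 45 min at RT, pH 7.2 TEA buffer. No-enzyme wells served as controls, and data were normalized before concentration-response fitting.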
SARS PLpro yeast = qHTS of Yeast-based Assay for SARS-CoV PLP | Potency, µM (top dose mostly 32.9 µM), hits mostly activators | S. cerevisiae expressing SARS-CoV PLpro, growth rescue | AID 485353, 2010 | hit rate 0.19% among 330,000; calls by dose curve; also: nearly all actives have a fitted effect of over 55% in size
Sm TGR inh = qHTS Assay for the Inhibitors of Schistosoma Mansoni Peroxiredoxins; purified TGR, DTNB reduction, TNB absorbance 405 nm; Potency, µM (top dose mostly 114 µM), usual class: inhibitors; hit rate 3% among 360,000; AID 485364, 2010; also: nearly all actives have a fitted effect of over 60% in size
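First, TGR (20 nM dispensed) and NADPH were mixed with compound. Second, a 15 min room-temperature incubation followed. Third, further NADPH and then DTNB were added to start the reaction. Finally, TNB absorbance was monitored kinetically.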
LmPK inh = qHTS Assay for Inhibitors of Leishmania Mexicana Pyruvate Kinase (LmPK); Q27686; purified LmPK, Kinase-Glo ATP luminescence, 1 h; Potency, µM (doses to about 57.5 µM), most hits filed as inhibitors; hit rate 0.37% among 290,000
Target sequence (Q27686 whole entry, looked up): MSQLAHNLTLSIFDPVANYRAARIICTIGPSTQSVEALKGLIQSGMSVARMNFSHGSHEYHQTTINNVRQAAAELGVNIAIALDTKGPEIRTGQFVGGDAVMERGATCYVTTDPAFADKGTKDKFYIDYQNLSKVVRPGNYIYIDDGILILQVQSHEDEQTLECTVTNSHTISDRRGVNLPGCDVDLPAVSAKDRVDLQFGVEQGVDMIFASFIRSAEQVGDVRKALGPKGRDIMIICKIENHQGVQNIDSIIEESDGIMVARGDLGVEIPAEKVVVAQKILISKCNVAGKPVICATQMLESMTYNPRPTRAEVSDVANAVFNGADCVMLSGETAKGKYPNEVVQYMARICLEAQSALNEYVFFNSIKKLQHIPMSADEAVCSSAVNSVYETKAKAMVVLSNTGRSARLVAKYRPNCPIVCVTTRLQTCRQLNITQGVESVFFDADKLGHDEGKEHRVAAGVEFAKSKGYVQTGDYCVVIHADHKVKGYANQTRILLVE
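qHTS format; LmPK 0.1 nM; substrates PEP 0.5 mM and ADP 0.1 mM. One-hour room-temperature incubation, then coupled luciferase luminescence; 0.5 nM enzyme wells mark activation.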
LmPK confirm = Confirmation Assay for Inhibitors of Leishmania Mexicana Pyruvate Kinase (LmPK); shares compounds with LmPK inh; purified LmPK, Kinase-Glo ATP luminescence, 1 h; Potency, µM (highest dose often 57.5 µM), most hits filed as inhibitors; hit rate 40% among 150;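 active = compounds giving a full or partial concentration-response curve, as inhibitors or activators; inconclusive = weak, top-dose-only or unclear curve responses; inactive = no response at any tested dose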
NS1 inh valid = Assay for Inhibitors of Influenza NS1 Protein Function: Hit Validation; shares compounds with NS1 inh; influenza NS1 function cell assay, 15-point titration; activity change, negative = inhibition, % at 32.9 µM; 1,400 tested, under 10 active; AID 492980, 2010; calls by dose curve
Each line names hits and unclear results; the compound was inactive in the other large screens (follow-up assays come after a bar, where shown). Only some compounds are listed: those with a hit (about 3.3% of all), similar ones and a draw of the others. Unless noted, calls follow the shape of the dose curve; as a rule, active = well fitted curve in the direction sought with a large enough effect; inconclusive = small, poorly fitted or top-dose-only effect, or another doubt; inactive = no such curve, though single readings can be large; an effect the other way counts as inactive or inconclusive.

CC[C@@H](C)[C@H]1O[C@]2(CC[C@@H]1C)C[C@@H]1C[C@@H](C/C=C(\C)[C@@H](O[C@H]3C[C@H](OC)[C@@H](O[C@H]4C[C@H](OC)[C@@H](O)[C@H](C)O4)[C@H](C)O3)[C@@H](C)/C=C/C=C3\CO[C@@H]4[C@H](O)C(C)=C[C@@H](C(=O)O1)[C@]34O)O2	NS1 inh 7.1µM (no result: RE007 growth inh, Tb PYK inh, SARS PLpro yeast, Sm TGR inh, LmPK inh) | NS1 inh valid inactive
N#Cc1c(N2CCCCC2)nc(N2CCCCC2)c2c1CCN(Cc1ccccc1)C2	Tb PYK inh inconclusive
CCOc1ccc(NC(=S)Nc2ccc(Br)cc2Cl)cc1	none
Cc1ccc(N2C(=O)c3ccccc3C2O)nc1 (configuration not stated)	LmPK inh 7.1µM (no result: RE007 growth inh, Tb PYK inh) | LmPK confirm 18µM
COc1ccc(/C=N/NC(N)=S)cc1OC(=O)c1cccc2ccccc12	NS1 inh 2.2µM, SARS PLpro yeast inconclusive | LmPK confirm inactive | NS1 inh valid inconclusive
O=C(Nc1cccc(S(=O)(=O)NC2=NCCCCC2)c1)c1cc(-c2ccc(Cl)cc2)nc2ccccc12	NS1 inh 11µM | NS1 inh valid inactive
Cc1cc(NC(=O)c2ccccc2)ncc1NC(=O)c1ccco1	NS1 inh inconclusive, RE007 growth inh inconclusive, Tb PYK inh inconclusive, Sm TGR inh 22µM, LmPK inh 14µM | LmPK confirm 16µM | NS1 inh valid inactive
Cc1noc(NC(=O)Nc2ccccc2F)c1C#N	none (no result: RE007 growth inh, Tb PYK inh, SARS PLpro yeast, Sm TGR inh, LmPK inh)
O=C(/C=C/Nc1ccc(Oc2ccccc2)cc1)c1ccco1	Tb PYK inh inconclusive, LmPK inh 7.9µM | LmPK confirm 21µM
Cc1ccc(Nc2nnc(SCC(=O)Nc3cccc(S(=O)(=O)NC4=NCCCCC4)c3)s2)cc1	NS1 inh inconclusive
O=C(O)C[C@H]1OCC=C2CN3CC[C@]45c6ccccc6N[C@@H]4[C@H]1[C@H]2C[C@H]35	none (no result: RE007 growth inh, Tb PYK inh, SARS PLpro yeast, Sm TGR inh, LmPK inh)
COc1ccc(OC)c(CNC(=O)c2cc3ccc4cccnc4c3[nH]2)c1	none (no result: NS1 inh, RE007 growth inh, SARS PLpro yeast, LmPK inh)
Cc1cc(NS(=O)(=O)c2ccccc2)ccc1NS(=O)(=O)c1ccccc1	none (no result: NS1 inh, SARS PLpro yeast, Sm TGR inh, LmPK inh)
O=S(=O)(Nc1ccc(O)c(NS(=O)(=O)c2ccccc2)c1)c1ccccc1	LmPK inh 0.45µM | LmPK confirm inactive
CN(Cc1cn(C)nc1-c1cccc(Cl)c1)Cc1nccn1C	none | LmPK confirm inactive
O=C(Nc1nnc2n1CCS2)c1ccco1	NS1 inh inconclusive | NS1 inh valid inactive
CC(=O)c1cc(-c2ccc(F)cc2)n(CC(=O)NCc2ccc(C)cc2)c1C	none (no result: NS1 inh, RE007 growth inh, SARS PLpro yeast, LmPK inh)
COC(=O)c1c(NC(=O)CN2C(=O)c3ccccc3C2=O)sc(Cc2ccc3c(c2)OCO3)c1C	NS1 inh 10µM | NS1 inh valid inactive
Oc1ccc(O)c2c1C1c3ccccc3C2c2ccccc21	Sm TGR inh 5µM, LmPK inh 2.2µM (no result: RE007 growth inh, Tb PYK inh) | LmPK confirm inactive
CCC(=O)N1CCC2(CC1)Oc1ccc(Cl)cc1C(=O)C21CC(c2ccccc2)=NO1 (configuration not stated)	NS1 inh inconclusive | NS1 inh valid inconclusive
O=C(O)c1cccnc1SC1CC(=O)N(c2cccc(C(F)(F)F)c2)C1=O (configuration not stated)	Sm TGR inh inconclusive
COc1cccc(N(C(=O)Cn2nnc(-c3ccc(C)cc3)n2)C(C(=O)NC(C)(C)C)c2c[nH]c3ccccc23)c1 (configuration not stated)	NS1 inh inconclusive | NS1 inh valid inactive
CC(C)CN=Cc1c(O)c([N+](=O)[O-])cc2oc3c(c12)CCCC3	RE007 growth inh inconclusive, LmPK inh 10µM | LmPK confirm inconclusive
CCn1c(CNC(=O)C2CCCCC2)cc2ccccc21	NS1 inh inconclusive | NS1 inh valid inactive
Cc1cc(C)cc(NC(=O)CSc2nc3c(oc4ccccc43)c(=O)n2-c2ccccc2)c1	NS1 inh 5µM | NS1 inh valid inconclusive
CCc1ccc(Nc2nnc(SCC(=O)Nc3cccc(S(=O)(=O)NC4=NCCCCC4)c3)s2)cc1	NS1 inh 11µM (no result: RE007 growth inh) | NS1 inh valid inactive
COc1cccc(/C=N/NC(=O)c2ccoc2C)c1O	LmPK inh 7.9µM | LmPK confirm 18µM
Cc1cccc(NC(=O)CSc2nnc(-c3ccncc3)n2C)c1	none
CCCN1Cc2cccc(C(=O)Nc3ccc(OC)cc3OC)c2C1=O	none (no result: NS1 inh, RE007 growth inh, SARS PLpro yeast, LmPK inh)
CN(C)CCCNc1cc(N2CCN(C3CCCCC3)CC2)c2noc3c2c1C(=O)c1ccccc1-3	none (no result: NS1 inh, RE007 growth inh, SARS PLpro yeast, LmPK inh)
Cc1ccc(-n2[nH]c(C)c(/C=N/c3ccccn3)c2=O)cc1	RE007 growth inh inconclusive | LmPK confirm inconclusive
COC(=O)CN(C)C(=O)CC1C(=O)NCCN1CC(C)(C)C (configuration not stated)	Sm TGR inh inconclusive
CN(C)c1nc2c(c(N)nn2-c2ccc(Cl)cc2)c(=O)o1	none | LmPK confirm inactive
CCCCC1=CC2=CC(=O)C(C)(OC(=O)CC)C(=O)C2=CN1CCOC (configuration not stated)	NS1 inh inconclusive | NS1 inh valid inactive
COc1cccc(CN2CCNC(=O)C2CC(=O)NCCN2CCOCC2)c1OC (configuration not stated)	none
COc1cccc(CNC(=O)c2sc3nc(C)cc(C)c3c2-n2cccc2)c1OC	none (no result: NS1 inh, RE007 growth inh, SARS PLpro yeast, LmPK inh)
Cc1ccc(C(=O)/C=C/C(=O)c2ccc(C)cc2)cc1	Tb PYK inh inconclusive, Sm TGR inh 2.2µM, LmPK inh 4µM (no result: NS1 inh) | LmPK confirm inconclusive
O=C(c1nc(-c2ccc(Cl)cc2)n2c1CCCCC2)N1CCN(c2ccccc2)CC1	none (no result: NS1 inh, RE007 growth inh, SARS PLpro yeast, LmPK inh)
COc1ccc(S(=O)(=O)n2nc(OC(=O)c3ccccc3)cc2N)cc1	none
COc1ccc(OC)c(/C=N/NC(=O)Cc2nc3ccccc3[nH]2)c1	NS1 inh 2µM | NS1 inh valid inactive
COc1ccc(OCc2ccc(-c3nc(C#N)c(N4CCC(C)CC4)o3)o2)cc1	none (no result: NS1 inh, RE007 growth inh, SARS PLpro yeast, LmPK inh)
O=c1c2ccccc2[se]n1-c1ccccc1	Tb PYK inh 8.9µM, Sm TGR inh inconclusive, LmPK inh 22µM | LmPK confirm 13µM
CCOc1ccc2nc(NC(=O)c3ccco3)sc2c1	RE007 growth inh inconclusive, LmPK inh inconclusive
O=[N+]([O-])c1cc2oc3c(c2c(C=NCc2ccccc2)c1O)CCCC3	RE007 growth inh inconclusive, Tb PYK inh inconclusive, LmPK inh 1µM | LmPK confirm 0.82µM
Cc1ccc(C(=O)Oc2cc(N)n(S(=O)(=O)c3ccc(C)cc3)n2)cc1	none (no result: NS1 inh)
CN(Cc1ccon1)Cc1cn(C)nc1-c1ccc2c(c1)OCCO2	none | LmPK confirm inactive
COc1ccccc1C1NC(=O)c2n[nH]c(-c3cccs3)c21 (configuration not stated)	none (no result: NS1 inh, RE007 growth inh, SARS PLpro yeast, LmPK inh)
CCOC(=O)c1ccc(NC2=CC(c3ccc(F)cc3)N(c3ccc(C(=O)OCC)cc3)C2=O)cc1 (configuration not stated)	none (no result: NS1 inh, RE007 growth inh, SARS PLpro yeast, LmPK inh)

Compound activity from PubChem BioAssay.
